Each structure is given as a SMILES string. Where a name gives a salt, the structure may show the parent alone. Values without a mark were called inactive.

The test concerns Vero E6 infected with SARS-CoV-2. Kind of test: inhibition of SARS-CoV-2 cytopathic effect; higher = more antiviral protection, active = above 15. The following applies: 48 h. Background: Cytopathic effects are the visible damage that an infection or toxin causes in cultured cells.

Regarding `N=c1ccn2c(n1)O[C@H]1[C@H](O)[C@@H](CO)O[C@H]12` [Cyclocytidine HCl], the “inhibition of SARS-CoV-2 cytopathic effect” value (from here on “inhibition”) runs as follows: (1 nM) 1.24%; (8.33 nM) 1%; (100 nM) 0%; (833.33 nM) -0.83%; (10000 nM) -4.27%.
Take `Cc1ccccc1/N=N/c1ccc(/N=N/c2c(O)ccc3ccccc23)c(C)c1` [sudan-IV]: the “inhibition” value is, setting by setting: (1 nM) 8.71%; (8.33 nM) -0.01%; (100 nM) -4.36%; (833.33 nM) -0.99%; (10000 nM) -2.29%.
Consider `O=C1Nc2ccc(I)cc2C1=Cc1cc(Br)c(O)c(Br)c1`, for which the “inhibition” value is 2.36% (1 nM); 0.05% (8.33 nM); 1.54% (100 nM); 2.76% (833.33 nM); 8.55% (10000 nM).
In the same order, the values of `COc1ccc2[nH]c(-c3ccccc3)c(CCNC(C)=O)c2c1` [2-phenylmelatonin] are 0.42%, -1.88%, 0.56%, -2.59% and -0.4%.
Regarding `Cn1cc(-c2ccc3c(c2)CCN3C(=O)Cc2cccc(C(F)(F)F)c2)c2c(N)ncnc21`, the “inhibition” value by setting is: (1 nM) 0.06%; (8.33 nM) 0.68%; (100 nM) 1.48%; (833.33 nM) 32.5% (active); (10000 nM) 27.7% (active).
As for `O=c1c(-c2ccc(O)cc2)coc2cc(O)ccc12` [daidzein], the “inhibition” value reads like this: (1 nM) 0.46%; (8.33 nM) 0.3%; (100 nM) 0.05%; (833.33 nM) -0.66%; (10000 nM) -1.03%.
Take `Cc1cccn2c(=O)c(/C=C(\C#N)c3nc4ccccc4s3)c(Oc3ccc(F)cc3)nc12`: the “inhibition” value (1 nM) is -2.85%; the “inhibition” value (8.33 nM) is 0.91%; the “inhibition” value (100 nM) was -1.07%; the “inhibition” value (833.33 nM) was -1.93%; the “inhibition” value (10000 nM) is -0.23%.
The like results for `COC(=O)c1ccc(N2CCN(C)CC2)c(NC(=O)c2cccc(OC)c2)c1` were, in that order, 6.88%, 6.06%, -2.23%, -3.85% and 1.03%.
In the same order, the values of `CCN(CC)CCOC(=O)C(c1ccccc1)C1CCCCC1` (stereo not given) [drofenine] are -1.59%, 1.9%, -1.61%, -1.42% and 1.22%.
As to `N[C@@H]1CN(c2c(F)cc3c(=O)c(C(=O)O)cn([C@@H]4C[C@@H]4F)c3c2Cl)CC12CC2` [sitafloxacin], the “inhibition” value reads like this: (1 nM) -0.69%; (8.33 nM) -3.2%; (100 nM) -0.99%; (833.33 nM) -1.2%; (10000 nM) 5.19%.
With `C/C(=C\c1csc(C)n1)[C@@H]1C[C@@H]2O[C@]2(C)CCC[C@H](C)[C@H](O)[C@@H](C)C(=O)C(C)(C)[C@@H](O)CC(=O)N1` [ixabepilone], the “inhibition” value reads like this: (1 nM) -3.63%; (8.33 nM) 0.38%; (100 nM) -5.48%; (833.33 nM) -6.58%; (10000 nM) -2.57%.
On to `CC(C)(CCCCCC(O)CCCCCC(C)(C)C(=O)O)C(=O)O` [bempedoic-acid], for which the “inhibition” value is, setting by setting: (1 nM) 0.91%; (8.33 nM) 0.43%; (100 nM) 0.18%; (833.33 nM) 0.98%; (10000 nM) 1.16%.
For `NC1=N[C@@](c2cccc(-c3cncnc3)c2)(c2ccnc(C(F)F)c2)c2cccc(F)c21`, the “inhibition” value is 0.77% (1 nM); -1.06% (8.33 nM); -1.46% (100 nM); -0.56% (833.33 nM); -2.76% (10000 nM).
Take `NCCNc1ccc(NCCN)c2c1C(=O)c1ccncc1C2=O` [pixantrone]: the “inhibition” value was -1.68% (1 nM); 0.16% (8.33 nM); -1.63% (100 nM); 1.22% (833.33 nM); 1.13% (10000 nM).
Turning to `CC[C@@]1(O)C(=O)OCc2c1cc1n(c2=O)Cc2cc3c(CN(C)C)c(O)ccc3nc2-1` [topotecan], the “inhibition” value reads like this: (1 nM) 0.54%; (8.33 nM) 1.66%; (100 nM) -1.53%; (833.33 nM) -6.88%; (10000 nM) -15.3%.
In the same order, the values of `CNS(=O)(=O)Cc1ccc2[nH]cc(CCN(C)C)c2c1` [sumatriptan] are 1.16%, 0.24%, 1.25%, 0.28% and -0.08%.
Consider `CCNC(=O)Nc1ccc(-c2nc3c(c(N4CCOC[C@@H]4C)n2)CCN(C2COC2)C3)cc1`, for which the “inhibition” value is 0.65% (1 nM); -0.06% (8.33 nM); -0.8% (100 nM); 0.29% (833.33 nM); -0.84% (10000 nM).
Take `CC(C(=O)O)c1ccc(C(=O)c2cccs2)cc1` (stereo not given) [suprofen]: the “inhibition” value runs as follows: (1 nM) 2.14%; (8.33 nM) 0.24%; (100 nM) -0.86%; (833.33 nM) -2.28%; (10000 nM) -2.92%.

The record behind these values is the supplement of paper PMC13380429.
